Experimental data from PubChem BioAssay (NCATS).
Inconclusive results are not listed. Unmarked numbers belong to inactive results. Activity calls are given as the source filed them. Calls come from the whole dose curve; as a rule, active = well fitted cell-killing curve with a large enough effect; inconclusive = small, poorly fitted or top-dose-only effect; inactive = flat fitted curve, though single readings scatter.

test: Cell Viability - LYMP2-009 (AID 968); conditions: LYMP2-009 lymphoblastoid cell viability; series mostly up to 92.2 µM; activity change, negative = viability loss: at the top concentration;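 note: cells exposed to compound for 24 h at 37 °C; nearly all actives have a fitted effect of over 55% in size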;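 for activity change, negative = viability loss: 0% = DMSO alone and the full-kill end = tetraoctylammonium bromide at 92 µM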
Description: NIH Chemical Genomics Center [NCGC]
NIH Molecular Libraries Screening Centers Network [MLSCN]
National Institutes of Environmental Health Sciences [NIEHS]
National Toxicology Program [NTP]
We have developed a 1536-well cell-based assay for quantitative high throughput screening (qHTS) against a number of cell lines to determine in vitro cytotoxicity of small molecules. This particular assay uses a human lymphoblastoid cell line (LYMP2-009) purchased from Coriell Institute for Medical Research.
NCGC Assay Protocol Summary:
The CellTiter-Glo luminescent cell viability assay (Promega) is a homogeneous method to measure the number of viable cells in culture. The end point readout of this assay is based on quantitation of intracellular ATP, an indicator of metabolic activity, using the luciferase reaction. Luciferase catalyzes the oxidation of beetle Luciferin to oxyluciferin and light in the presence of ATP. The luminescent signal is proportional to amount of ATP present.
Using the CellTiter-Glo luminescent cell viability assay, the amount of cellular ATP was measured in the lymphoblastoid cell line with complete culture medium following compound treatment for 24 hours. The assay was performed in opaque white Kalypsys 1536-well plates. In the screen, tetraoctylammonium bromide was used as positive control. Library compounds were measured for their ability to cause acute toxicity in the cell line, as reflected by a decrease in intracellular ATP levels, in a concentration-dependent manner. […] AC50 values were determined from concentration-response data modeled with the standard Hill equation.
qHTS protocol for CellTiter Glo lymphoblastoid cellular assay
[Step] [Parameter] [Value] [Description]
1. Reagent; 5 uL; 2500 lymphoblastoid cells/well
2. Time; 5 hr; 37 C incubation
4. Controls; 23 nL; Tetraoctylammonium bromide 6.4pM to 92 uM
5. Time; 24 hr; 37 C incubation
6. Reagent; 5 uL; CellTiter Glo reagent
7. Time; 30 min; Room Temperature
8. Detection; Luminescence; Viewlux plate reader
Keywords: cell viability, cytotoxicity, lymphoblastoid cell line, luminescence, NTPHTS, NTPHTS_NCGC, NIEHS, DSSTox, MLSMR, MLSCN, NIH Roadmap, qHTS, NCGC
Potency is the fitted concentration of half-maximal effect.

Row | SMILES | activity change, negative = viability loss | Potency
1 | COC(=O)CCCC(=O)OC | 4.97% | 
2 | C1COC1 | -7.1% | 
3 | CC(=O)c1ccccc1[N+](=O)[O-] | -2.33% | 
4 | CCCCC/C=C/C=C/C=O |  | 39.8 µM (active)
5 | Cc1cccc(C)c1 | -4.92% | 
6 | Cc1cccc(C)c1O | -1.3% | 
7 | Nc1cccc([N+](=O)[O-])c1 | -3.53% | 
8 | O=C(Cl)c1cccc([N+](=O)[O-])c1 | 0.721% | 
9 | CCOC(=O)OCC | 5.26% | 
10 | NC(=O)c1cccc([N+](=O)[O-])c1 | -4.61% | 
11 | O=C(O)c1ccc(CO)o1 | -28% | 
12 | Cc1cscn1 | -10.6% | 
13 | Cc1ccc(C)c([N+](=O)[O-])c1 | -9.25% | 
14 | COc1cccc2sc(N)nc12 | -1.35% | 
15 | CCC(C)=O | -7.08% | 
16 | CCN(C(=O)N(CC)c1ccccc1)c1ccccc1 | -12.5% | 
17 | O=C(O)CCSSCCC(=O)O | 1.68% | 
18 | CC=C(Cl)Cl | -1.73% | 
19 | CCCCCCCCC | 3.92% | 
20 | CCCCCCCCCCCCC1CO1 (stereo not given) | -7.33% | 

Row | SMILES | activity change, negative = viability loss | Potency
21 | O=C(Cl)c1ccccc1[N+](=O)[O-] | -0.884% | 
22 | O=C(O)c1ccc(Cl)c(Cl)c1 | -1.01% | 
23 | CC(=O)C1(C)CC2=C(CCCC2(C)C)CC1C (stereo not given) | -1.14% | 
24 | c1ccsc1 | -5.51% | 
25 | c1ccc2[nH]cnc2c1 | -4.63% | 
26 | CC(C)N(C)C | 6.16% | 
27 | OCCO | -7.88% | 
28 | NC(N)=S | -6.61% | 
29 | CC(C)c1ccccc1 | -0.0229% | 
30 | Nc1cc(S(=O)(=O)O)ccc1O | 1.84% | 
31 | C=CCOC(=O)CCCCCCCC | -1.26% | 
32 | NS(=O)(=O)O | -10.4% | 
33 | Cc1ccccc1Br | -7.31% | 
34 | BrC(Br)C(Br)Br | 1.47% | 
35 | Nc1ccc([N+](=O)[O-])c(N)c1 | -7.62% | 
36 | C=CCCCCCCC=C | -4.4% | 
37 | COc1ccc(N)c(C)c1 | -7.16% | 
38 | C=CCOC(=O)COCCC(C)C | -5.98% | 
39 | Cc1ccc(Cl)cc1N | -6.47% | 
40 | COc1ccc(N)c(OC)c1 | -12% | 
